Bioassay records as filed in PubChem.
The list is not random: actives were taken first. Their share in the collection is about 7.5%.
KinaseGlo FLuc: counter-screen: inhibitors of Kinase-Glo firefly luciferase. Q27757. AID 1379. Potency, µM (highest dose often 38.3 µM), for inactives: at the highest dose activity change, negative = inhibition, actives largely listed as inhibitors. 200,000 tested, 0.28% active. Kinase-Glo luciferase, ATP luminescence, 8 min; also: % is scaled to controls: 0 for no effect and ±100 for the full control effect; nearly all actives have a fitted effect of over 60% in size
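Compounds were added to a substrate mix at pH 7.2 (50 mM imidazole, 10 uM ATP, within the enzyme's linear range), followed by Kinase-Glo detection reagent; luminescence was measured after 8 minutes at ambient temperature.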
ELG1 genotoxic: genotoxicity induction in ELG1-luciferase HEK293T cells. 330,000 tested, 1.3% active. HEK293T ELG1-luciferase reporter, luminescence, 16 h. Potency, µM (titrated, usually from 46 µM), for the others: at the top dose activity change, positive = activation, actives largely listed as activators; also: % of control where 0% means no effect; nearly all actives have a fitted effect of over 60% in size
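Luminescence read-out: rising ELG1-luciferase signal, reflecting elevated ELG1 protein under genetic stress, flags genotoxic compounds. Cells were treated for 16 hr at 37 °C before ONE-Glo detection.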
Rab9 promoter act: Rab9 promoter activation. Potency, µM (titrated, usually from 9.22 µM), for inactives: top-dose activation, negative = inhibition, usual class: activators. AID 485297. Huh7 Rab9 promoter-luciferase reporter, luminescence, 24 h. 320,000 tested, 2.8% active; also: % of control where 0% means no effect; nearly all actives have a fitted effect of over 60% in size
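Cell-based reporter: Huh7 stable for Rab9 promoter-driven luciferase, plated in reduced-serum medium with 10% FBS at 1500 cells/well, compound-treated 24 h at 37 °C, luminescence read after 10 min reagent.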
NPC1 promoter act: NPC1 promoter activation | Huh7 NPC1 promoter luciferase reporter, 24 h | AID 485313 | Potency, µM (series often up to 9.22 µM), inactives show at the top dose activation, hits mostly activators | 320,000 tested, 2.4% active; also: % of control where 0% means no effect; nearly all actives have a fitted effect of over 60% in size
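Cells: Huh7 expressing luciferase under the NPC1 promoter, 1500/well. Seeded 2 h, compound added, incubated 24 h at 37 °C. Luciferase reagent, 10 min ambient, then luminescence.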
FLuc modulator: inhibits or activates purified firefly luciferase, miR-21 counter-screen; AID 588342; 360,000 tested, 6.9% active; Potency, µM (top dose mostly 57.5 µM), for the others: at the highest dose activity change, negative = inhibition, usual class: inhibitors; purified FLuc, Km substrates, luminescence inhibition; P08659;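 also: plate controls were vehicle for no effect and reference inhibitor for full effect; nearly all actives have a fitted effect of over 55% in size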
Target sequence (P08659 whole entry, looked up): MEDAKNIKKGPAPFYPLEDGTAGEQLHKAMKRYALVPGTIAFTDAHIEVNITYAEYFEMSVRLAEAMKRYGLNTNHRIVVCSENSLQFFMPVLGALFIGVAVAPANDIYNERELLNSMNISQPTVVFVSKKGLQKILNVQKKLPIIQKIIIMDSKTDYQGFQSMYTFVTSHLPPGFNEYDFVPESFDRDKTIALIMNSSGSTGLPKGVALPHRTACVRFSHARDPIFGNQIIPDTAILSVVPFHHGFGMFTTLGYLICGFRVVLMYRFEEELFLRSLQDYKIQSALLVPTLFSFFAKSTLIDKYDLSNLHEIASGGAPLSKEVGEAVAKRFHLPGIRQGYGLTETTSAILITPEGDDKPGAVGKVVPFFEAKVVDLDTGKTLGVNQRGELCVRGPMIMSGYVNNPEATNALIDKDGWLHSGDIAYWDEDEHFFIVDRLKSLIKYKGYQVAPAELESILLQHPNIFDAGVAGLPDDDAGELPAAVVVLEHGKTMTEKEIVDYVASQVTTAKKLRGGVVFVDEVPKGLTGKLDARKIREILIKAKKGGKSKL
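Purified P. pyralis luciferase (10nM final) with 10uM D-luciferin and 10uM ATP (Km levels) in 50mM Tris acetate pH 7.5, 10mM Mg acetate, 0.01% Tween-20, 0.05% BSA; qHTS 6-point titration, ~60 µM downward; luminescence read.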
SMN2 splice up: SMN2 splice variant enhancement. HEK293 SMN2-luciferase splicing reporter, luminescence, 30-36 h. Potency, µM (series often up to 46.1 µM), inactives show at the highest dose activity change, positive = activation, usual class: activators. 210,000 tested, 2.8% active; also: % of control where 0% means no effect; nearly all actives have a fitted effect of over 55% in size
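HEK293 cells carry an SMN2 […]–luciferase reporter in which exon 7 inclusion puts luciferase in frame. Cells were plated 10-12 h before compound addition, then incubated 30-36 h at 37C. ONE-Glo luminescence was read; sodium butyrate at 4.5 mM final served as control.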
An asterisk follows results filed as active; ? = inconclusive; . = not tested or not shown; ! = repeats disagree; [ ] = another dose, or the depositor's remark. Calls follow the shape of the dose curve; as a rule, active = well fitted curve in the direction sought with a large enough effect; inconclusive = small, poorly fitted or top-dose-only effect, or another doubt; inactive = no such curve, though single readings can be large; an effect the other way counts as inactive or inconclusive. Potency is read from the fitted curve at half-maximal effect.

SMILES | KinaseGlo FLuc | ELG1 genotoxic | Rab9 promoter act | NPC1 promoter act | FLuc modulator | SMN2 splice up
CC(=O)c1cc(Cl)ccc1OCC(=O)NC1CCCC1 | . | -1% | ? | ? | 17µM* | .
COc1ccc(/C=C(\C#N)C(=O)Nc2cccc(C)n2)cc1 | . | 2% | 5% | 0% | 0.95µM* | .
Cc1cccc(NC(=O)Cn2c(SCC(=O)NCc3ccccc3)nc3ccccc32)c1C | . | . | . | . | -6% | .
C/C(Cn1nnc2ccccc21)=N\NC(=O)c1cccc(Br)c1 | 1% | 5% | -6% | -3% | -9% | 9%
O=C(/C=C/c1ccccc1)c1ccccn1 | 14µM* | 19% | ? | ? | 1.3µM* | -11%
c1cnc(SCCCOc2ccc3ccccc3c2)nc1 | -3% | 21µM* | ? | ? | 17µM* | 16%
CC(=O)c1ccc(Nc2nc3ccccc3nc2NS(=O)(=O)c2cccs2)cc1 | . | -14% | -4% | 0% | 19µM* | .
CCOc1ccc(-c2cc(C(=O)NCCCn3ccnc3)c3cc(Br)ccc3n2)cc1 | . | 6% | -2% | 1% | 5.4µM* | .
O=C(Nc1ccc(NC(=O)c2cc3ccccc3o2)cc1)c1ccc2c(c1)OCCO2 | 2% | 10% | -13% | -13% | -2% | -33%
O=C1OC(c2ccc(F)cc2)=C/C1=C\c1ccc(O)cc1 | . | 1% | 14% | 8% | 11µM* | .
CSc1nc2ccc(NC(=O)c3ccccn3)cc2s1 | . | 0.092µM* | 0.4µM* | 0.45µM* | 0.43µM* | .
O=C(NCCN1CCOCC1)c1noc2c1CCc1ccccc1-2 | -1% | 16µM* | 2µM* | ? | ? | 10µM*
O=C1NC(=O)/C(=C/c2ccco2)N1 | . | 5% | 0% | 0% | -3% | .
CC[C@H](CN(C)C)C(=O)c1ccco1 | -4%[7.66 µM] | . | . | . | . | -9%[9.22 µM]
CCOC(=O)CC(NC(=O)c1cc2c(=O)n3cccc(C)c3nc2s1)c1ccc(OCC)c(OC)c1 (stereo not drawn) | . | . | . | . | 2% | 6%
COC(=O)c1ccc(CSc2nnc(Nc3cccc(OC)c3)s2)o1 | 0% | 0% | 0% | 0% | ? | -22%
CCC1CCC2(CC1)NC(=O)N(CC(=O)Nc1ccc(OC)c(Cl)c1)C2=O (stereo not drawn) | . | 0% | -2% | -3% | 4% | .
c1ccc(CNc2ncnc3c2cnn3Cc2ccccc2)cc1 | 3% | 1% | -7% | -23% | 6% | 11µM*
C/C(=N\NC(=O)c1cccc(Br)c1)c1ccccn1 | . | ? | -22% | 6% | 13µM* | .
N#Cc1ccccc1OCC(O)CNCCNC(=O)Nc1ccccc1 (stereo not drawn) | . | . | . | . | . | -8%
Cc1ccc(Cl)cc1NC(=O)c1ccc2nc(CCc3ccccc3)oc2c1 | . | . | . | . | -11% | .
COc1ccc2c(c1)O[C@@H](c1ccc3c(c1)OCO3)[C@H](OC(=O)NCCOc1ccccc1)C2=O | 0% | . | . | . | . | 1%
O=C(Nc1ccccc1C(F)(F)F)c1ccccn1 | -2% | 8% | -5% | -1% | ? | -1%
Clc1ccc(-c2nnc(-c3ccc(Br)o3)o2)c(Cl)c1 | 8% | 9.2µM* | ? | 1.6µM* | 3µM* | ?
COc1ccc(C(=O)Nc2cccc(NC(=O)c3cccs3)c2)cc1OC | . | -6% | 8% | 5% | 11µM* | .
SMILES | KinaseGlo FLuc | ELG1 genotoxic | Rab9 promoter act | NPC1 promoter act | FLuc modulator | SMN2 splice up
CCOc1ccc(NS(=O)(=O)c2ccc3[nH]c4c(c3c2)CCCCC4)cc1 | . | . | . | . | -3% | .
CC(=O)N(C)/C=C1\Sc2ccccc2C1=O | -6% | 5% | -4% | -3% | ? | -4%
O=C(C[n+]1ccc2ccccc2c1)c1ccc2ccc3ccccc3c2c1 | -1%[7.66 µM] | . | . | . | . | -1%[9.22 µM]
Cc1nc2cc(N=NC3=C(O)CCCC3=O)ccc2s1 | -18% | ? | 16% | 10% | 13µM* | ?
COc1ccccc1NCC(=O)c1ccc(C)c(C)c1 | . | 0% | -1% | 2% | 17µM* | .
COCc1c(C(=O)N2CCc3ccccc32)oc2ccccc12 | . | 3% | 3% | -23% | ? | .
Nc1cccc(Oc2ccc3c(c2)C(=O)N(CC2CCCO2)C3=O)c1 (stereo not drawn) | . | 15% | 1µM* | 1.6µM* | 24µM* | .
Nc1ccccc1-c1nc2ccccc2[nH]c1=O | . | 7% | ? | ? | 24µM* | .
CC(=O)c1cccc(NC(=O)c2ccc3c(Cl)c4c(nc3c2)CCCC4)c1 | 5% | 0% | 13% | 5% | ? | -5%
O=C(CNC(=O)c1ccco1)OCc1c(F)cccc1Cl | 2% | 4% | -9% | 1% | 15µM* | 19%
COc1ccc(CCNC(=O)c2ccc3c(c2)OCCO3)cc1 | 0% | ? | 3.2µM* | ? | 9.5µM* | ?
COc1ccc(-c2coc3cc(OC4OC(CO)C(O)C(O)C4O)cc(O)c3c2=O)cc1 (stereo not drawn) | -5% | ? | 2.8µM* | 2.8µM* | ? | .
c1ccc(OCCOc2ncnc3ccccc23)cc1 | 0% | ? | 4µM* | 3.5µM* | ? | 3%
COc1cccc2cc(C(=O)NCCC3=CCCCC3)c(=O)oc12 | 0% | 5% | 3% | -1% | ? | 13%
O=C(Nc1cccc(NC(=O)c2sc3ccccc3c2Cl)c1)c1ccco1 | -3% | -8% | 10% | 12% | 2.7µM* | 21%
COc1ccccc1C(=O)Nc1nnc(SCC(=O)NCc2ccco2)s1 | . | 2.3µM* | 2.2µM* | 3.2µM* | 3.4µM* | .
CCOc1ccc(OCc2ccc(C(=O)NCc3ccncc3)o2)cc1 | 3% | ? | ? | ? | -21% | 16%
COc1ccc(NC(=O)Cc2nnc(SCC(=O)Nc3ccccc3)n2C)cc1 | . | 2% | 6% | 3% | 17µM* | .
COc1ccc(-c2cccc(NC(=O)c3ccc4c(c3)OCO4)c2)nn1 | . | -17% | -8% | 3% | 15µM* | .
